Holding throughout (experiment): DAPPL (digital affinity profiling via proximity ligation, sequencing); 10 mM Tris-HCl pH 7.5, 50 mM NaCl, 1 mM DTT, 4% glycerol, room temperature, 30 min; GST-TFs on glutathione beads, 16-mer random dsDNA library, 0.1% formaldehyde crosslink after washing; high values mean tight binding
One experiment deals with T1, FEV (Homo sapiens, UniProt Q99581 1-238).
T1 sequence: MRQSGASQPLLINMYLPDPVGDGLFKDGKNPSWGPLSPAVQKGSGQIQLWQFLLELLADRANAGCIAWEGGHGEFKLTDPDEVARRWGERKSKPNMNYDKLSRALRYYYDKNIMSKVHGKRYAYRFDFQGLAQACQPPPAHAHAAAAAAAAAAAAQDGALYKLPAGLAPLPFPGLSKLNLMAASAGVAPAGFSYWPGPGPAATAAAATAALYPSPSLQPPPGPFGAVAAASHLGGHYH
The settings on record: protein: recombinant; tags: N-terminal GST; dsDNA, one strand shown. In outline: (§1)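 After expression in yeast as GST fusions, human transcription factors were bound to glutathione beads, DNA-barcoded and mixed with a tag-only sample. The pools were incubated with 200 nmole of a 16-mer random double-stranded DNA library in Tris/NaCl/DTT/glycerol buffer (30 min, room temperature), washed and crosslinked with 0.1% formaldehyde. Proximity ligation with BsaI/T4 ligase ran for 1 h at 37 °C, before PCR amplification and sequencing on an Illumina NextSeq500. Binding signal is a hexamer's read frequency for a factor divided by its frequency for the tag-only sample.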

Another experiment deals with ETV5 (Homo sapiens, UniProt P41161 1-510). Conditions: protein: recombinant; tags: N-terminal GST; dsDNA, one strand shown. In outline:
as §1

For a further experiment, the target named is HSF1 (Homo sapiens, UniProt Q00613 1-529). The settings on record: protein: recombinant; tags: N-terminal GST; chain copies: 3; dsDNA, one strand shown. A digest of the protocol: as §1
Another experiment has as its target T2, SPIC (Homo sapiens, UniProt Q8N5J4 1-248).
T2 sequence: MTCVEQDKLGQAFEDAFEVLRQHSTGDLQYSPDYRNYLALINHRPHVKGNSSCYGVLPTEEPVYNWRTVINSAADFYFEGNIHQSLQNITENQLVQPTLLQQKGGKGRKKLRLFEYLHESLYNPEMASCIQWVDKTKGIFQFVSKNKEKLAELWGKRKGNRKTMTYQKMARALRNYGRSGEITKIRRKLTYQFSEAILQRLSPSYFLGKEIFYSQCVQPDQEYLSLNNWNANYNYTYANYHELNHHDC
The settings on record: protein: recombinant; tags: N-terminal GST; dsDNA, one strand shown. In outline: as §1

For another experiment, the target named is ELF4 (Homo sapiens, UniProt Q99607 1-663). The settings on record: protein: recombinant; tags: N-terminal GST; dsDNA, one strand shown. In outline:
as §1

For the next experiment, the target named is T3, ELK4 (Homo sapiens, UniProt P28324-2 1-405).
T3 sequence: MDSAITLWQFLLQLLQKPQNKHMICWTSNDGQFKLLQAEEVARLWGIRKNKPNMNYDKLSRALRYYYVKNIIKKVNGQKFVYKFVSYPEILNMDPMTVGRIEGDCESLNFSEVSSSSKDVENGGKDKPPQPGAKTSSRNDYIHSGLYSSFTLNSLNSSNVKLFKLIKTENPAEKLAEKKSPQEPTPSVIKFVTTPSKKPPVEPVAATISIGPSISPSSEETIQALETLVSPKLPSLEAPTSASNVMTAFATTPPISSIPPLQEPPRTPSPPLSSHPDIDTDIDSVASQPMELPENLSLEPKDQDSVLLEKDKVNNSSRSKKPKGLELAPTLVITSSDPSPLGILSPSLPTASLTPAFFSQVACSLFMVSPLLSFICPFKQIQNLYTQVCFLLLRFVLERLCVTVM
The settings on record: protein: recombinant; tags: N-terminal GST; dsDNA, one strand shown. A digest of the protocol: as §1

The target in a further experiment is T4, ETV2 (Homo sapiens, UniProt O00321 1-342).
T4 sequence: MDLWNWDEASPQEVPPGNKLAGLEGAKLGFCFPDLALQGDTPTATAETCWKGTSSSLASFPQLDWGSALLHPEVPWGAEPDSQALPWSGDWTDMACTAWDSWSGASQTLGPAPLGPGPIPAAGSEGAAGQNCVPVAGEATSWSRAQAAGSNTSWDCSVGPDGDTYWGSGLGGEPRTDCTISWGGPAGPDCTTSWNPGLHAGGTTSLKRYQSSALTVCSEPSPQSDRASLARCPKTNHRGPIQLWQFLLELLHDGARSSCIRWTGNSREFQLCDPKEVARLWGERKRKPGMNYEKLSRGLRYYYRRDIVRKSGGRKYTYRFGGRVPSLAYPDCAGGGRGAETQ
Conditions: protein: recombinant; tags: N-terminal GST; dsDNA, one strand shown. In outline:
as §1

The target of a further experiment is T5, ELF3 (Homo sapiens, UniProt P78545 1-371).
T5 sequence: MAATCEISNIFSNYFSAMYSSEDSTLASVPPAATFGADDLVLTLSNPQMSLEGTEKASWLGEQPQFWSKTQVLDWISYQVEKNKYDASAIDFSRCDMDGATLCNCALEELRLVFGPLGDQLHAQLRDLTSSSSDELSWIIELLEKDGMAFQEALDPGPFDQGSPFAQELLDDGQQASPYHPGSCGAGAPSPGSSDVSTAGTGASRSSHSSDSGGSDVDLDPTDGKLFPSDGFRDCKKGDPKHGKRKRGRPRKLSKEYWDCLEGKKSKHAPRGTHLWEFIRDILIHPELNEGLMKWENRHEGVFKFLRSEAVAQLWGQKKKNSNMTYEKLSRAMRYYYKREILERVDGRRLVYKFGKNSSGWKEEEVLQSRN
Conditions: protein: recombinant; tags: N-terminal GST; dsDNA, one strand shown. A digest of the protocol:
as §1

For the next experiment, the target named is CRX (Homo sapiens, UniProt O43186 1-299). Conditions: protein: recombinant; tags: N-terminal GST; dsDNA, one strand shown. In outline:
as §1

The target of another experiment is ETV1 (Homo sapiens, UniProt P50549 1-477). The settings on record: protein: recombinant; tags: N-terminal GST; dsDNA, one strand shown. A digest of the protocol: as §1
A further experiment has as its target T6, ERF (Homo sapiens, UniProt P50548 1-548).
T6 sequence: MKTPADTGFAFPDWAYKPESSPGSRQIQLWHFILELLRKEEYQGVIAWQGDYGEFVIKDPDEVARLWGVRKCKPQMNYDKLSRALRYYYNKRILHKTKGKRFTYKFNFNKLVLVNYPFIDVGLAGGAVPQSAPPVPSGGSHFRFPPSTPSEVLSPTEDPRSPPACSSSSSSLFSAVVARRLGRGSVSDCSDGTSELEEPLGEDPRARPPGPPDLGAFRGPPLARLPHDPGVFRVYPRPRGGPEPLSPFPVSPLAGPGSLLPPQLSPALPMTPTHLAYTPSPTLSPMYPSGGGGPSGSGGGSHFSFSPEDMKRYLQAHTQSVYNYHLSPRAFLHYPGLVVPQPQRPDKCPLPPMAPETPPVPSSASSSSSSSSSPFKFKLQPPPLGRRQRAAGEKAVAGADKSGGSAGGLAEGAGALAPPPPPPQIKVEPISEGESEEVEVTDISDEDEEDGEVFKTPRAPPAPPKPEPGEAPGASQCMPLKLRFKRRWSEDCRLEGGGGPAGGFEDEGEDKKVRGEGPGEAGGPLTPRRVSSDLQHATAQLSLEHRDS
Conditions: protein: recombinant; tags: N-terminal GST; dsDNA, one strand shown. In outline:
as §1

For another experiment, the target named is T7, ETV3L (Homo sapiens, UniProt Q6ZN32 1-361).
T7 sequence: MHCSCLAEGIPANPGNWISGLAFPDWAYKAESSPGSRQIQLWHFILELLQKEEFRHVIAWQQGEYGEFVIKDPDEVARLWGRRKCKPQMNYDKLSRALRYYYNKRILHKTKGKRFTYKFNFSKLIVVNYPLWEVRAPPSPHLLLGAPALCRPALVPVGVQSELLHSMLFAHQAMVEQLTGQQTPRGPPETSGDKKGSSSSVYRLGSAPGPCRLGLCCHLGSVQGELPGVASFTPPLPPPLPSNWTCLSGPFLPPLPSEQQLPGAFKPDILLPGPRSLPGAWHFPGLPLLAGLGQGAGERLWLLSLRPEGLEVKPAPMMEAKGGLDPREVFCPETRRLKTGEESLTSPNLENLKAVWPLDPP
Conditions: protein: recombinant; tags: N-terminal GST; dsDNA, one strand shown. In outline: as §1

A further experiment addresses T8, ETS2 (Homo sapiens, UniProt P15036 1-469).
T8 sequence: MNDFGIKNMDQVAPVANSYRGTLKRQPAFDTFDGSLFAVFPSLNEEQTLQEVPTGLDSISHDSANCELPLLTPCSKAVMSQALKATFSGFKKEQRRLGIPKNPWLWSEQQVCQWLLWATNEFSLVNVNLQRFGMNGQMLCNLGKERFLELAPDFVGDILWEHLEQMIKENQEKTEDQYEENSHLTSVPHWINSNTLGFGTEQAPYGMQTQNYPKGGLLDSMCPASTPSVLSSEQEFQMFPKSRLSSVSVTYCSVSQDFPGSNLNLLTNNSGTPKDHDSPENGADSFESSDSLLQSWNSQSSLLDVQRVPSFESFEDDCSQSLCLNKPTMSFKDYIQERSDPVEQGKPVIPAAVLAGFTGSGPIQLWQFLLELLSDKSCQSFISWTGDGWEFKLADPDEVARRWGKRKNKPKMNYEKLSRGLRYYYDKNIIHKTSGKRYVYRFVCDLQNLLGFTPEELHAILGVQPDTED
The settings on record: protein: recombinant; tags: N-terminal GST; dsDNA, one strand shown. In outline: as §1

For the next experiment, the target named is T9, SPDEF (Homo sapiens, UniProt O95238 1-335).
T9 sequence: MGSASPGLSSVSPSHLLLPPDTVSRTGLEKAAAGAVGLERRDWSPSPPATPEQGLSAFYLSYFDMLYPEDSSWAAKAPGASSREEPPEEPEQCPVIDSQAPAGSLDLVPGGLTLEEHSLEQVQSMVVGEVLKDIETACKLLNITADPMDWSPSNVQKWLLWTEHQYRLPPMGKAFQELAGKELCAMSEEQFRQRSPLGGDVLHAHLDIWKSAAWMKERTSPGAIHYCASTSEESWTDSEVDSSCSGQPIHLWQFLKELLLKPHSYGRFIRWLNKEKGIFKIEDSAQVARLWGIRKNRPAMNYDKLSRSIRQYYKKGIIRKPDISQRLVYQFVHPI
The settings on record: protein: recombinant; tags: N-terminal GST; dsDNA, one strand shown. In outline: as §1

The target of another experiment is T10, ETV7 (Homo sapiens, UniProt Q9Y603 1-341).
T10 sequence: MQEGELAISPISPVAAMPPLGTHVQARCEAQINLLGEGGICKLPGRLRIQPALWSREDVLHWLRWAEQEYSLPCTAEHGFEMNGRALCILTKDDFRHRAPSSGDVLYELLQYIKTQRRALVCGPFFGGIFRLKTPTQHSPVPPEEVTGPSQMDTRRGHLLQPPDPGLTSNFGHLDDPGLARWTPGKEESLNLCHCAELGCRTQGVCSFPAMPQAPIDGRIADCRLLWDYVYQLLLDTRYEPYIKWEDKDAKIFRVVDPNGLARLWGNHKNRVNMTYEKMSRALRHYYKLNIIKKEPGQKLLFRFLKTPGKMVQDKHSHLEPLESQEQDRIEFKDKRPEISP
Conditions: protein: recombinant; tags: N-terminal GST; dsDNA, one strand shown. A digest of the protocol: as §1

The target of the next experiment is T11, ELF5 (Homo sapiens, UniProt Q9UKW6-2 1-255).
T11 sequence: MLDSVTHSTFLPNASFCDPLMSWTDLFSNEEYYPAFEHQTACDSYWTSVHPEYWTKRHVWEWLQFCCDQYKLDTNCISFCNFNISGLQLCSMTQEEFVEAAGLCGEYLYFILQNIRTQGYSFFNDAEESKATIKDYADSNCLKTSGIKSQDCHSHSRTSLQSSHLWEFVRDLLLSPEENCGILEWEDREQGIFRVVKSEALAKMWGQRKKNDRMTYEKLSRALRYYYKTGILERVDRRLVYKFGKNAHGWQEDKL
The settings on record: protein: recombinant; tags: N-terminal GST; dsDNA, one strand shown. A digest of the protocol: as §1

A further experiment addresses T12, ETV3 (Homo sapiens, UniProt P41162-2 1-143).
T12 sequence: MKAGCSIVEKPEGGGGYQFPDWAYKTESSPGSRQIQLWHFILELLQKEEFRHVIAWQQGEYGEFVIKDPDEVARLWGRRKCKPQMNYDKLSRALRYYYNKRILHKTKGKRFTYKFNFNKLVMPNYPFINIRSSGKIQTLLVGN
Conditions: protein: recombinant; tags: N-terminal GST; dsDNA, one strand shown. A digest of the protocol:
as §1

The next experiment deals with ETV6 (Homo sapiens, UniProt P41212 1-452). The settings on record: protein: recombinant; tags: N-terminal GST; dsDNA, one strand shown. In outline:
as §1

Sequence of ETV1 (P50549 whole entry): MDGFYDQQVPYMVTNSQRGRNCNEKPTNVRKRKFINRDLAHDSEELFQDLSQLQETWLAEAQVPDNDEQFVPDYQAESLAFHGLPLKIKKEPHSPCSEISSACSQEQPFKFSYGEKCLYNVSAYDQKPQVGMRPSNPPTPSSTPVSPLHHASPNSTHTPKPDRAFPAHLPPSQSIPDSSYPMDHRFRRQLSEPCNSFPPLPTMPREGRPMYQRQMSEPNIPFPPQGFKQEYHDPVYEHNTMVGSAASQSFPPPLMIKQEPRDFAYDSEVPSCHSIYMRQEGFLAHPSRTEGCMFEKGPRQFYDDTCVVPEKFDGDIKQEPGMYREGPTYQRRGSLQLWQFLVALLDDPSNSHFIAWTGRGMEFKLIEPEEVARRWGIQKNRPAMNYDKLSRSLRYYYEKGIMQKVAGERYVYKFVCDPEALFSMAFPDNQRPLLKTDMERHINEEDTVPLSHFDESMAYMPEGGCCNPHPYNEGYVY
Sequence of CRX (O43186 whole entry): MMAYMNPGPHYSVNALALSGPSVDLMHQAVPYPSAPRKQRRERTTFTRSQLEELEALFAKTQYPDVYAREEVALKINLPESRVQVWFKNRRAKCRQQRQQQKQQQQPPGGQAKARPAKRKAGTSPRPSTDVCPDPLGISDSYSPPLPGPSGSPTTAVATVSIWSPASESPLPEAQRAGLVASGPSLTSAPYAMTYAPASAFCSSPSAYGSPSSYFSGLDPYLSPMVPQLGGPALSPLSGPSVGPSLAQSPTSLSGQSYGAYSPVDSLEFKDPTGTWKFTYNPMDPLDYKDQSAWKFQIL
Sequence of ETV5 (P41161 whole entry): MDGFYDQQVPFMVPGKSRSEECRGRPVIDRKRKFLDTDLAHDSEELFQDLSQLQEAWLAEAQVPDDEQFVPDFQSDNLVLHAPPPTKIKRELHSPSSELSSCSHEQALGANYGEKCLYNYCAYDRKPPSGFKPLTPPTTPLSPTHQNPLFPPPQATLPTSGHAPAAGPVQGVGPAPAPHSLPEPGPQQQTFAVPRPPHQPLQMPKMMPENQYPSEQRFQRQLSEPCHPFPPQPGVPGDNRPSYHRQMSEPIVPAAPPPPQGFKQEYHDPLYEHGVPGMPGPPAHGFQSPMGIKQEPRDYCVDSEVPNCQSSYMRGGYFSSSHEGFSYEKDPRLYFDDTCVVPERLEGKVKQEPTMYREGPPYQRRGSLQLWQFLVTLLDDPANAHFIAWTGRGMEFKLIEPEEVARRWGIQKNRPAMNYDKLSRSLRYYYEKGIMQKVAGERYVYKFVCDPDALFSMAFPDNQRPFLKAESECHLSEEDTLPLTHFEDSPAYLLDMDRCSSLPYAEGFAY
Sequence of ELF4 (Q99607 whole entry): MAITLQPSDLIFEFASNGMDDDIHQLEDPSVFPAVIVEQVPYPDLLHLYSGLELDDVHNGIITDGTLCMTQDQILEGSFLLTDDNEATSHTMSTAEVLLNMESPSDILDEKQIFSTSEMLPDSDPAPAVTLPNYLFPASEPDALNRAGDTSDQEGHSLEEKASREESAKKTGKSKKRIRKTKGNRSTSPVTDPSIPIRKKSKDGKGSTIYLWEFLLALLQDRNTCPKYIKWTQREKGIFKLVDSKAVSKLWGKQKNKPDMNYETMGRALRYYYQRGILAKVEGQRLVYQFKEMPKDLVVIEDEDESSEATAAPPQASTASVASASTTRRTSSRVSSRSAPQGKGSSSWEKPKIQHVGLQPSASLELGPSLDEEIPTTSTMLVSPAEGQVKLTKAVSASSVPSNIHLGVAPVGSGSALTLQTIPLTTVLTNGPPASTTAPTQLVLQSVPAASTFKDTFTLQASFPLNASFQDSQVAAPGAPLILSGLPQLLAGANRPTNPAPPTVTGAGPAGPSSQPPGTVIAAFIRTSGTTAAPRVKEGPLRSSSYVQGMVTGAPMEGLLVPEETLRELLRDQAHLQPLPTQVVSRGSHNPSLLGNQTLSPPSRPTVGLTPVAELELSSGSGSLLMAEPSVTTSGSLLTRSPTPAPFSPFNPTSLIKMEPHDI
Sequence of ETV6 (P41212 whole entry): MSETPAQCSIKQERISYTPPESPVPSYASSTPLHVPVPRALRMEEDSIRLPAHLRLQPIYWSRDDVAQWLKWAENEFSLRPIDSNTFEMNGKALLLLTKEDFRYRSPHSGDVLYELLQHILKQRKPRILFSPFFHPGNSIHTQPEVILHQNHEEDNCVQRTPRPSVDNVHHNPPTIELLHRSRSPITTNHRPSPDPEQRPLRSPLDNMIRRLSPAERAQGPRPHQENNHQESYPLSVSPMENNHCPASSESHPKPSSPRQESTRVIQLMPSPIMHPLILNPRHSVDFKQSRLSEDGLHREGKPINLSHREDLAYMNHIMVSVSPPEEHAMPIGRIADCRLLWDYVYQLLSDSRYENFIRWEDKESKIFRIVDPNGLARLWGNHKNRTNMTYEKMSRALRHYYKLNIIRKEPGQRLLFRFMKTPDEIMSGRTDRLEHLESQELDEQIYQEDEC
Sequence of HSF1 (Q00613 whole entry): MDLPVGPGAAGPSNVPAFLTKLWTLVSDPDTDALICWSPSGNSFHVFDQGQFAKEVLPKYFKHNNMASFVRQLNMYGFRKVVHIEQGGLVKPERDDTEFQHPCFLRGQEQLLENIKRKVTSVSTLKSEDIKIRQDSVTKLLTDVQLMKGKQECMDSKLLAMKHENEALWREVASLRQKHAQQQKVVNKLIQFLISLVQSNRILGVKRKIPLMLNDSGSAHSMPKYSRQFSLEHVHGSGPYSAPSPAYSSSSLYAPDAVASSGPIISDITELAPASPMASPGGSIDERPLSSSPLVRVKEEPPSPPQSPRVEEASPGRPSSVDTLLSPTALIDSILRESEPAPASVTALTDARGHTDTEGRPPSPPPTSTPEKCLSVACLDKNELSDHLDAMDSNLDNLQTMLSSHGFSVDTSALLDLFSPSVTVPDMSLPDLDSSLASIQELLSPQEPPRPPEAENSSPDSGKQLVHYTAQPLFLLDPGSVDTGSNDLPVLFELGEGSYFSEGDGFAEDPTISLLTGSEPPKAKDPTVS

On to CGCCCT, for which the binding signal with FEV was 1.37 fold enrichment (6-mer frequency, TF over GST control); with ETV5, 1.29 fold enrichment (6-mer frequency, TF over GST control); with HSF1, 1.13 fold enrichment (6-mer frequency, TF over GST control); with SPIC, 1.21 fold enrichment (6-mer frequency, TF over GST control); in the experiment with ELF4 it was 1.47 fold enrichment (6-mer frequency, TF over GST control); in the experiment with ELK4, 1.1 fold enrichment (6-mer frequency, TF over GST control). For the same sequence, the binding signal is 1.4 fold enrichment (6-mer frequency, TF over GST control) with ETV2; 1.04 fold enrichment (6-mer frequency, TF over GST control) with ELF3; 1.11 fold enrichment (6-mer frequency, TF over GST control) in the experiment with CRX; 1.37 fold enrichment (6-mer frequency, TF over GST control) with ETV1; 1.37 fold enrichment (6-mer frequency, TF over GST control) with ERF; 1.34 fold enrichment (6-mer frequency, TF over GST control) with ETV3L. Also, the binding signal in the experiment with ETS2 is 1.38 fold enrichment (6-mer frequency, TF over GST control); with SPDEF, 1.31 fold enrichment (6-mer frequency, TF over GST control); with ETV7, 1.51 fold enrichment (6-mer frequency, TF over GST control); with ELF5 it was 1.22 fold enrichment (6-mer frequency, TF over GST control); with ETV3, 1.34 fold enrichment (6-mer frequency, TF over GST control); with ETV6, 1.31 fold enrichment (6-mer frequency, TF over GST control).

These data come from PMC7862700, “An all-to-all approach to the identification of sequence-specific readers for epigenetic DNA modifications on cytosine”.
